According to PubChem BioAssay (EPA / NIEHS):
Inconclusive results are not listed. Active and inactive are the calls of the source. How the source made its calls, unless noted: active means hit-call score of the fitted dose curve at least 0.9, where 1 is the maximum; inactive means score below 0.9.

How the values were obtained:
[1] = read-out: TIMP1, TIMP1 (gene 7076); experiment: LTEA_HepaRG_TIMP1: Life Technologies and Expression Analysis (LTEA) Assay for TIMP1 using HepaRG (AID 2283534); conditions: mRNA level, 48 h; actives raise or lower the signal
In short: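 Differentiated human HepaRG cells in serum-free induction medium were exposed 48 h to chemicals (8 half-log concentrations, top 100 uM, 0.5% DMSO). TIMP1 mRNA was quantified by TaqMan qRT-PCR, normalized to ACTB/GAPDH/POLR2A; bidirectional fit versus DMSO.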

[2] = read-out: Tumor necrosis factor receptor 1 (TNFRSF1A), TNFRSF1A (gene 7132); experiment: LTEA_HepaRG_TNFRSF1A: Life Technologies and Expression Analysis (LTEA) Assay for Tumor necrosis factor receptor 1 (TNFRSF1A) using HepaRG (AID 2283535); conditions: mRNA level, 48 h; actives raise or lower the signal
In short: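 Differentiated human HepaRG cells were exposed in duplicate for 48 h in serum-free induction medium to eight concentrations (top 100 uM, half-log steps, 0.5% DMSO). TNFRSF1A mRNA was quantified by qRT-PCR, normalized to ACTB, GAPDH and POLR2A, then fitted bidirectionally against DMSO.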

[3] = read-out: Thyroid Hormone Responsive (THRSP), THRSP (gene 7069); experiment: LTEA_HepaRG_THRSP: Life Technologies and Expression Analysis (LTEA) Assay for Thyroid Hormone Responsive (THRSP) using HepaRG (AID 2283536); conditions: mRNA level, 48 h; actives raise or lower the signal
In short: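 THRSP transcript quantified by Fluidigm qRT-PCR against three housekeeping genes after 48 h chemical exposure of HepaRG cells in serum-free induction medium; eight-point half-log series, top 100 uM, 0.5% DMSO vehicle, duplicate wells.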

[4] = read-out: UDP glucuronosyltransferase (UGT1A1), UGT1A1 (gene 54658); experiment: LTEA_HepaRG_UGT1A1: Life Technologies and Expression Analysis (LTEA) Assay for UDP glucuronosyltransferase (UGT1A1) using HepaRG (AID 2283538); conditions: mRNA level, 48 h; actives raise or lower the signal
In short: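 HepaRG, 48 h chemical exposure (top 100 uM, half-log 8-pt, 0.5% DMSO vehicle), duplicate wells; qRT-PCR (TaqMan, Fluidigm array) for UGT1A1 mRNA, housekeeping-normalized; bidirectional curve fit vs DMSO baseline.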

[5] = read-out: UDP glucuronosyltransferase (UGT1A6), UGT1A6 (gene 54578); experiment: LTEA_HepaRG_UGT1A6: Life Technologies and Expression Analysis (LTEA) Assay for UDP glucuronosyltransferase (UGT1A6) using HepaRG (AID 2283539); conditions: mRNA level, 48 h; actives raise or lower the signal
In short: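 Human HepaRG cells were dosed for 48 h in serum-free induction medium with 0.5% DMSO vehicle, eight-point half-log series from 100 uM, in duplicate. UGT1A6 mRNA was measured by qRT-PCR, normalized to ACTB, GAPDH, POLR2A, and fitted bidirectionally against DMSO.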

[6] = read-out: X-box binding protein 1 (XBP1), XBP1 (gene 7494); experiment: LTEA_HepaRG_XBP1: Life Technologies and Expression Analysis (LTEA) Assay for X-box binding protein 1 (XBP1) using HepaRG (AID 2283540); conditions: mRNA level, 48 h; actives raise or lower the signal
In short: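 Differentiated human HepaRG cells in serum-free induction medium were exposed in duplicate for 48 h to eight half-log concentrations up to 100 uM in 0.5% DMSO. XBP1 mRNA was quantified by qRT-PCR, normalised to ACTB, GAPDH and POLR2A, with bidirectional fitting against DMSO.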

[7] = LTEA_HepaRG_LDH_cytotoxicity: Cytotoxicity Assessment in the Life Technologies and Expression Analysis (LTEA) Assay (AID 2283563; active means hit-call score of the fitted dose curve at least 0.9, where 1 is the maximum;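 on AC50: LDH activity released into spent culture medium as a marker of cell death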)
In short: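 Differentiated human HepaRG cells, plated 48 h beforehand, were switched to serum-free induction medium and exposed for 48 h to eight half-log concentrations (top 100 uM) in 0.5% DMSO. LDH was measured in spent medium; activity was fitted relative to DMSO vehicle.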

[8] = read-out: Cellular tumor antigen p53 (Homo sapiens) (UniProt P04637); experiment: LTEA_HepaRG_TP53: Life Technologies and Expression Analysis (LTEA) Assay for Tumor Protein P53 (TP53) using HepaRG (AID 2283537); conditions: mRNA level, 48 h; actives raise or lower the signal
In short: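 Gain or loss of TP53 mRNA signal is scored relative to 0.5% DMSO after 48 h chemical treatment of HepaRG liver cells, tested in duplicate at eight half-log concentrations up to 100 uM.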

[9] = target: Cellular tumor antigen p53 (Homo sapiens) (UniProt P04637); experiment: TOX21_p53_BLA_p2_ratio: Tox21 HCT-116 p53 Agonism Beta-lactamase Assay, Ratio, Phase 2 (AID 2283592; active means hit-call score of the fitted dose curve at least 0.9, where 1 is the maximum)
Cellular tumor antigen p53 (Homo sapiens), sequence (P04637 whole entry, looked up): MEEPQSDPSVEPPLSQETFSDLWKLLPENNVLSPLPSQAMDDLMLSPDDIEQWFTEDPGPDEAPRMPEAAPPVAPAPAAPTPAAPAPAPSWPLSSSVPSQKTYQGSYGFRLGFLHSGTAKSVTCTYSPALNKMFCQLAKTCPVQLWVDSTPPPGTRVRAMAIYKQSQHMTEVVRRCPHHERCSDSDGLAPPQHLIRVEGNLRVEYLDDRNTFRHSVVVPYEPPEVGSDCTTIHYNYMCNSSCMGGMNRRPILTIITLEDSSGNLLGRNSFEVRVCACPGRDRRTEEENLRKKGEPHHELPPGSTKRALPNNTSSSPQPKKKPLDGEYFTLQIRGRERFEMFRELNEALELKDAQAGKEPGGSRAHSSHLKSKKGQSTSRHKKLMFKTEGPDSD
In short: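 Ratio endpoint: beta-lactamase cleavage of CCF4-AM, blue (460 nm) over green (530 nm). HCT116 reporter line; 16 h treatment, 37C; substrate 2 h RT.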

[10] = ATG_XTT_Cytotoxicity: Cytotoxicity Assessment in the Attagene TRANS-FACTORIAL HepG2 Assay (AID 2283584; active means hit-call score of the fitted dose curve at least 0.9, where 1 is the maximum)
In short: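 HepG2 human liver cells, transiently transfected with multiple GAL4-UAS reporter units, were dosed and read at 24 h by XTT as cell number. Loss of signal was fitted relative to DMSO negative control baseline.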

Measured: AC50

COCc1nnc(-c2ccc[n+]([O-])c2)n1-c1c(Cl)c(Cl)cc2[nH]c(=O)c(=O)[nH]c12
not listed: [8] | [9] | [10]
inactive: all other assays above

c1ccc2ncccc2c1
not listed: [10]
inactive: all other assays above

CCCCCCCCN(C)C
not listed: [3] | [9] | [10]
inactive: all other assays above

CC(C)c1nnc2ccc(-c3ocnc3-c3cc(F)ccc3F)cn12
inactive: [1] | [2] | [8] | [7]
active: [3] 9.92 µM | [4] 0.836 µM | [5] 80.3 µM | [6] 39 µM

CCOC(N)=O
not listed: [10]
inactive: all other assays above

CCCCCCOC(=O)CC(CC(=O)OCCCCCC)(OC(=O)CCC)C(=O)OCCCCCC
not listed: [8] | [9] | [10]
inactive: all other assays above

CNC(C)=O
not listed: [8] | [9] | [10]
inactive: all other assays above

CCCCCCCC1CCC(=O)O1 (configuration not stated)
inactive: [1] | [2] | [8] | [4] | [5] | [6]

Cc1nc(-c2ccccn2)ncc1C(=O)Nn1cc(C)c2cc(F)ccc21
active: [4] 12 µM | [5] 78.5 µM
inactive: [1] | [2] | [3] | [6] | [7]

COc1cc2c(c(OC)c1OC)-c1ccc(OC)c(=O)cc1[C@@H](NC(C)=O)CC2
active: [3] 0.073 µM | [4] 0.113 µM | [5] 0.237 µM | [6] 0.218 µM
inactive: [1] | [2] | [7]

c1ccc2c(c1)-c1cccc3c1c-2cc1ccccc13
inactive: [4] | [5] | [7] | [10]
active: [1] 4.93 µM | [2] 14.7 µM | [3] 27.7 µM | [6] 12.7 µM

CCCCC(CC)C(=O)OCCOCCOCCOC(=O)C(CC)CCCC (configuration not stated)
active: [2] 78.2 µM
not listed: [10]
inactive: all other assays above

CCN(CC)C(=S)SSC(=S)N(CC)CC
not listed: [9] | [10]
inactive: all other assays above

OCCOCCOCCO
not listed: [10]
inactive: all other assays above

c1ccc(C(O[C@@H]2CCCN(CCc3ccc4c(c3)OCO4)C2)c2ccccc2)cc1
inactive: [1] | [6]
active: [2] 85.9 µM | [8] 75.4 µM | [4] 79.1 µM | [5] 83 µM | [7] 74.7 µM | [9] 70.1 µM

CC1(C)C(=O)N(Cl)C(=O)N1Cl
not listed: [10]
inactive: all other assays above

O=c1[nH]cnc2c1ncn2[C@H]1CC[C@@H](CO)O1
not listed: [8] | [9] | [10]
inactive: all other assays above

CCCC(CCC)C(=O)O
not listed: [8] | [9] | [10]
inactive: all other assays above

NC(N)=O
not listed: [8] | [9] | [10]
inactive: all other assays above

CCCCCCCC/C=C\CCCCCCCC(=O)OC[C@@H](O)[C@H]1OC[C@H](O)[C@H]1O
inactive: all assays above

CCc1ccc(O)c(C(C)(C)C)c1
active: [9] 69.7 µM
not listed: [10]
inactive: all other assays above

OC[C@H]1O[C@@H]2O[C@H]3[C@H](O)[C@@H](O)[C@@H](O[C@H]4[C@H](O)[C@@H](O)[C@@H](O[C@H]5[C@H](O)[C@@H](O)[C@@H](O[C@H]6[C@H](O)[C@@H](O)[C@@H](O[C@H]7[C@H](O)[C@@H](O)[C@@H](O[C@H]1[C@H](O)[C@H]2O)O[C@@H]7CO)O[C@@H]6CO)O[C@@H]5CO)O[C@@H]4CO)O[C@@H]3CO
not listed: [8] | [9] | [10]
inactive: all other assays above

CCCCCCCCCCCCCCCCOS(=O)(=O)O
active: [1] 0.351 µM
not listed: [3] | [10]
inactive: all other assays above

NC(=O)NN=Cc1ccc([N+](=O)[O-])o1
active: [8] 9.92 µM
not listed: [3]
inactive: all other assays above

C[C@]12C=CC(=O)C=C1CC[C@H]1[C@@H]3C[C@@H](O)[C@](O)(C(=O)CO)[C@@]3(C)C[C@H](O)[C@@]12F
not listed: [10]
inactive: all other assays above

COc1cc(C(C)C)c2c(c1)S(=O)(=O)N(COc1cc(=O)n3cccc(OCCN4CCCCC4)c3n1)C2=O
inactive: [2] | [6]
active: [1] 19.8 µM | [3] 20.8 µM | [4] 22.6 µM | [5] 19.9 µM | [7] 19.2 µM

O=C(O)c1ccc2c(c1)nc(C(=O)NC1CCN(C3CC3)CC1)n2Cc1cc(-c2ccc(Cl)s2)on1
not listed: [3] | [10]
inactive: all other assays above

c1ccc2cc3ccccc3cc2c1
active: [4] 13.1 µM
not listed: [10]
inactive: all other assays above

Cn1cc[nH]c1=S
not listed: [3] | [9] | [10]
inactive: all other assays above

C=CCc1cc(S(=O)(=O)c2ccc(O)c(CC=C)c2)ccc1O
inactive: [1] | [2] | [4]
active: [3] 88.4 µM | [5] 80.7 µM | [6] 66.7 µM | [7] 76.7 µM

OCC(CO)(CO)CO
not listed: [8] | [9] | [10]
inactive: all other assays above

CCCCN1C(=O)[C@@H]([C@H](O)C2CCCCC2)NC(=O)C12CCN(Cc1ccc(Oc3ccc(C(=O)O)cc3)cc1)CC2
active: [2] 6.08 µM | [3] 1.27 µM | [4] 2.79 µM | [5] 10 µM | [6] 3.25 µM | [7] 37.5 µM | [9] 38.1 µM
inactive: [1] | [8]
